Results filed as inconclusive are left out. Entries that show only a call come without a potency. Active and inactive are the calls of the source. Calls follow the shape of the dose curve; as a rule, active = well fitted inhibition curve with a large enough effect; inconclusive = small, poorly fitted or top-dose-only effect, or effect the other way; inactive = flat fitted curve, though single readings scatter.
Assay: qHTS for Inhibitors of Plasmodium falciparum (GB4) proliferation (AID 504315); also: nearly all actives have a fitted effect of over 50% in size
Settings: P. falciparum GB4 in erythrocytes, SYBR Green DNA, 72 h; series mostly up to 6.7 µM
Text: Plasmodium falciparum is a virulent malarial parasite that kills 1-2 million people worldwide each year. Malaria not only inflicts tremendous suffering and morbidity on the human population, but has dramatically influenced the course of civilization with profound sociological and economic implications (Shah, S. 2010). Transmitted by mosquitoes, the sporozoite form of the parasite enters the blood stream to infect hepatocytes, where they become merozoites that infect red blood cells (erythrocytes). Within erythrocytes, merozoites begin a […] cycle of growth and division, after which the parasite is released to infect new red blood cells. Gametocytes, which form within erythrocytes as well, circulate in the bloodstream and are ingested by the mosquito, thereby completing the life cycle (see CDC website). To profile malarial lines for differential chemical responses and to identify inhibitors of malarial growth, an assay that measures P. falciparum growth and replication within erythrocytes was employed. This assay uses a DNA binding fluorescent dye (SYBR Green) to detect parasite DNA following cell lysis. Because mature erythrocytes lack DNA, only Plasmodium-derived DNA is detected. The P. falciparum line cp250, derived from a malarial isolate from Cambodia, (Mu, J., et al. 2010) was added to the panel of lines, Dd2, HB3, 7G8 and GB4 in this study. Laboratory of Assay Development and Screening Technology [ADST] and NIH Chemical Genomics Center [NCGC] Boston University, Chemistry Department, Center for Chemical Methodology and Library Development [CMLD-BU] NIH National Institute of Allergy and Infectious Diseases [NIAID]
ADST Assay Protocol Summary: The 1536-well SYBR Green viability assay was based on the method of Bennett et al (2004) and described previously in 1536-well format (Yuan J., et al. 2009). For screening 3 ul culture medium was dispensed into 1536 well black clear bottom plates (Aurora Biotechnologies) using a Multidrop Combi (Thermo Fisher Scientific Inc.), 23 nL compounds in DMSO were added by a pin transfer (Cleveland, P.H. and Koutz, P.J, 2005) using a pin tool-based delivery system (Kalypsys), and 5 ul of erythrocytes infected with P. falciparum one of five lines (cp250, Dd2, HB3, 7G8 or GB4, 0.3% parasitemia, 2.5% hematocrit final concentration) were added. The plates were incubated at 37C in a humidified incubator in 5% CO2 for 72 h, and 2 ul lysis buffer (20 mM Tris HCl, 10 mM EDTA, 0.16% saponin, 1.6% triton X, 10X SYBR Green I (supplied as 10,000X final concentration by Invitrogen) was added to each well. The plates were mixed for 25 sec with gentle shaking and incubated overnight at room temperature in the dark. The following morning, fluorescence intensity at 485(14) nm excitation and 535(25) nm emission wavelengths was measured on an EnVision (Perkin Elmer) plate reader. Plate reads were normalized relative to the control inhibitor (0.29 uM artemisinin) and vehicle (DMSO) wells present on each plate and then corrected by an algorithm using vehicle-only control plates at the beginning and end of the compound plate stack. References Shah, S. (2010). The Fever: how malaria has ruled humankind for 500,000 years. New York, Sarah Crichton Books. CDC web site, http://www.cdc.gov/malaria/about/biology/index.html Mu, J., Myers, R.A., Jiang, H., Liu, S., Ricklefs, S., Waisberg, M., Chotivanich, K., Wilairatana, P., Krudsood, S., White, N.J., et Plasmodium falciparum genome-wide scans for positive selection, recombination hot spots and resistance to antimalarial drugs Nature Genetics 2010, 42, pp 268-271 Bennett TN, Paguio, M., Gligorijevic, B., Seudieu, C., Kosar, A. D., Davidson, E., and Roepe, P. D. Novel, rapid, and inexpensive cell-based quantification of antimalarial drug efficacy Antimicrobial Agents Chemother. 2004, 48(5): pp 1807-10 Yuan J, Johnson RL, Huang RL, Wichterman J, Jiang HY, Hayton K, Fidock DA, Wellems TE, Inglese J, Austin CP, Su XZ. […]
Potency is read from the fitted curve at half-maximal effect.

Row | SMILES | Potency
1 | COC(=O)C1=C(C(=O)OC)[C@@H]2N(C)c3ccccc3[C@@]23C[C@@H](C(=O)OC)N(S(=O)(=O)c2ccc(C#N)cc2)C3=N1 | inactive
2 | CCCCc1nc2c(c3c1C[C@H](C)OC3)CN(S(=O)(=O)c1ccc(C#N)cc1)CC2 | inactive
3 | COC(=O)C1=C(C(=O)OC)[C@@H]2Nc3ccccc3[C@@]23C[C@@H](C(=O)OC)N(C(=O)NC2CCCC2)C3=N1 | inactive
4 | COC(=O)C1=C(C(=O)OC)[C@@H]2N(C)c3ccccc3[C@@]23C[C@@H](C(=O)OC)N(S(=O)(=O)c2ccc(C)cc2)C3=N1 | inactive
5 | C=CCN1C=C2C(=O)C(C)(OC(=O)CCC(=O)OC)C(=O)C=C2C=C1C1CC1 (stereo not given) | inactive
6 | CCOC(=O)CN1C(=O)N[C@@H](c2cccc(F)c2)C(C(=O)OC)=C1C | inactive
7 | COC(=O)C1=C(C)N(Cc2ccccc2)C(=O)N[C@H]1CCc1ccccc1 | inactive
8 | COCCN1C(=O)N[C@@H](c2cccc(C(F)(F)F)c2)C(C(=O)OC)=C1C | inactive
9 | CCCCc1nc2c(c3c1C[C@H](C)OC3)CN(C(=O)C1CC1)CC2 | inactive
10 | Cc1ccccc1Nc1oc(-c2ccccc2)nc1-c1ccc(C(F)(F)F)cc1 | inactive
11 | COC(=O)C1=C(C(=O)OC)[C@@H]2N(C)c3ccccc3[C@@]23C[C@@H](C(=O)OC)N(C(=O)COCc2ccccc2)C3=N1 | inactive
12 | CCCCc1nc2c(c3c1C[C@H](C)OC3)CN(C(=O)COC)CC2 | inactive
13 | COC(=O)C1=C(C(=O)OC)[C@@H]2N(Cc3ccccc3)c3ccccc3[C@@]23C[C@@H](C(=O)OC)N(C(=O)NCCBr)C3=N1 | inactive
14 | COCCN1C(=O)N(C)[C@@H](c2ccccc2)C(C(C)=O)=C1C | inactive
15 | CCN(CC)CCCN1C=C2C(=O)C(C)(OC(=O)CCC(=O)OC)C(=O)C=C2C=C1C1CC1 (stereo not given) | inactive
16 | COC(=O)C1=C(C(=O)OC)[C@@H]2N(Cc3ccccc3)c3ccccc3[C@@]23C[C@@H](C(=O)OC)N(C(C)=O)C3=N1 | inactive
17 | CCN1C(=O)N[C@@H](c2cccc(C(F)(F)F)c2)C(C(C)=O)=C1C | inactive
18 | COC(=O)N[C@H](CC(C)=O)c1ccc(Cl)cc1 | inactive
19 | COC(=O)CCCC1=CC2=CC(=O)C(C)(OC(=O)c3cccs3)C(=O)C2=CN1C(CO)CO (stereo not given) | inactive
20 | COC(=O)CCCC1=CC2=CC(=O)C(C)(OC(=O)c3cccs3)C(=O)C2=CN1c1ccc(CO)cc1 (stereo not given) | inactive

Row | SMILES | Potency
21 | COC(=O)CCCC1=CC2=CC(=O)C(C)(OC(=O)c3cccs3)C(=O)C2=CN1CCCCO (stereo not given) | inactive
22 | CCCCC1=CC2=CC(=O)C(C)(OC(=O)CC)C(=O)C2=CN1Cc1ccc(OC)cc1 (stereo not given) | inactive
23 | CCOC(=O)CN1C(=O)N[C@@H](c2ccc(Br)cc2)C(C(=O)OC)=C1C | inactive
24 | COC(=O)CCCC1=CC2=C(c3ccccc3)C(=O)C(C)(OC(=O)C3CCCC3)C(=O)C2=CN1CC1CC1 (stereo not given) | inactive
25 | COCCN1C(=O)N[C@@H](c2ccco2)C(C(=O)OC)=C1C | inactive
26 | CCOC(=O)CN1C(=O)N[C@@H](CCc2ccccc2)C(C(C)=O)=C1C | inactive
27 | CCO[C@H](c1cc(OC)cc([N+](=O)[O-])c1OC)[C@H](C)C=CCC(=O)OC | inactive
28 | FC(F)(F)c1cc(NC(=S)NC23CC4CC(CC(C4)C2)C3)cc(C(F)(F)F)c1 | 1.07 µM (active)
29 | C=CC1=C2C=C(C3CC3)N(CCCCO)C=C2C(=O)C(C)(OC(=O)c2ccco2)C1=O (stereo not given) | inactive
30 | CC1(OC(=O)CCc2ccccc2)C(=O)C=C2C=C(c3ccc(C#N)cc3)N(CCN3CCOCC3)C=C2C1=O (stereo not given) | inactive
31 | COC(=O)C1=C(C(=O)OC)[C@@H]2N(C)c3ccc(OC)cc3[C@@]23C[C@@H](C(=O)OC)N=C3N1 | inactive
32 | COCCN1C(=O)N[C@@H](c2cccs2)C(C(C)=O)=C1C | inactive
33 | CC1(OC(=O)CCc2ccccc2)C(=O)C=C2C=C3CCCN3C=C2C1=O (stereo not given) | inactive
34 | COC/C=C/C1=CC2=CC(=O)C(C)(OC(=O)c3cnc4ccccc4n3)C(=O)C2=CN1C(CO)CO (stereo not given) | inactive
35 | COC/C=C/C1=CC2=CC(=O)C(C)(OC(=O)c3cnc4ccccc4n3)C(=O)C2=CN1CCCOC(C)C (stereo not given) | inactive
36 | COC(=O)CCC(=O)OC1(C)C(=O)C2=CN(Cc3ccc4c(c3)OCO4)C(c3ccc(OC)cc3)=CC2=C(Br)C1=O (stereo not given) | inactive
37 | CC#CCN1C(=O)N[C@@H](c2ccccc2)C(C(=O)OC)=C1C | inactive
38 | CCOC(=O)CN1C(=O)N[C@@H](c2cccs2)C(C(C)=O)=C1C | inactive
39 | CCN1C(=O)N[C@@H](c2cccc(C(F)(F)F)c2)[C@H](C(=O)OC)[C@H]1C | inactive
40 | COC/C=C/C1=CC2=CC(=O)C(C)(OC(=O)c3cnc4ccccc4n3)C(=O)C2=CN1CCN1CCOCC1 (stereo not given) | inactive
